In PubChem BioAssay:
Calls of active or inactive are those of the source.

Molecular target: NADPH oxidase 4 (Homo sapiens) (UniProt Q9NPH5)
Assay: compounds shifting NOX4 Amplex Red fluorescence – cell-based, HEK293-NOX4, tetracycline-induced, NOX inhibitor project, primary screen (AID 1160)
Conditions: HEK293-NOX4, Amplex Red H2O2 fluorescence, 45 min; higher = more signal, called active from +8 up or from −8 down

NADPH oxidase 4 (Homo sapiens), sequence (Q9NPH5 whole entry, looked up): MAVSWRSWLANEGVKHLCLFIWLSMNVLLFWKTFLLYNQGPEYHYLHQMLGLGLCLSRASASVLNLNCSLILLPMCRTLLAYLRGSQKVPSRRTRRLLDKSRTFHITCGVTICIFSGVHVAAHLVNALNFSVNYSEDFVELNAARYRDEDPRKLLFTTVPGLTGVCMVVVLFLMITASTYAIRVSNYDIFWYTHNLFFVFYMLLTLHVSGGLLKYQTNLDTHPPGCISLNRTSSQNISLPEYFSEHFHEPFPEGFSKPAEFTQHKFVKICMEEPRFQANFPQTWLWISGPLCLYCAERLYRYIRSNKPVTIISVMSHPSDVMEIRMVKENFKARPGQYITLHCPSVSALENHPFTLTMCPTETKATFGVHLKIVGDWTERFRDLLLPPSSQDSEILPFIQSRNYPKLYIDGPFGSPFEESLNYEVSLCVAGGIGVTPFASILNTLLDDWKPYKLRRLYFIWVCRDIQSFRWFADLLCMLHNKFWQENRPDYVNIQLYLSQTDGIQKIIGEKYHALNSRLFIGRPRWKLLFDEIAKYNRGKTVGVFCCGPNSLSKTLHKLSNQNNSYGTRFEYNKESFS

z-score, inactive:
CCOC(=O)CCN1C(=O)[C@H]2[C@H]3[C@H](O)[C@H](O)CC(=NOCC=C(C)CCC=C(C)C)[C@H]3CC[C@H]2C1=O 0.943
CCOC(=O)[C@H](Cc1ccccc1)NC(=O)CCC1CC(OC(=O)NCc2cccc3ccccc23)CC2(CCCC(COC(=O)NCCOc3ccccc3)O2)O1 (stereo partly drawn) 0.762
CCOC(=O)[C@H](CC(C)C)NC(=O)CCC1CC(OC(=O)NCCc2ccc(F)cc2)CC2(CCCC(COC(=O)NCCCN3CCCC3=O)O2)O1 (stereo partly drawn) 0.775
CC(=O)OC[C@H]1O[C@H](CC=NOC(C)CN2CCCCc3nc(C)c(C)cc32)C=C[C@@H]1OC(C)=O (stereo partly drawn) -0.695
C#CCCCON=C1[C@H]2CCn3c(=O)n([C@@H](CC)c4ccccc4)c(=O)n3[C@H]2[C@H](O)[C@@H]2O[C@H]12 0.633
CO[C@H]1C[C@@H]2C[C@H](O)CC(CC(=O)O[C@@H](C=CCC(C)C)C[C@@H]3CC[C@H](C)[C@@H](C1)O3)O2 0.226
C=CC[C@@H]1C=C[C@H](ON=C[C@@H](NS(=O)(=O)c2ccc(C)cc2)[C@H](C)C=CCC(=O)OC)[C@@H](CO)O1 0.118
CO[C@H]1COC(=O)CCC[C@H](C)[C@@H](OC)COC(=O)CC=C[C@@H]1C -0.0115
O=C(NN=C1C[C@@H](O)[C@@H](O)[C@@H]2[C@@H]3C(=O)N(Cc4ccccc4)C(=O)[C@@H]3CC[C@H]12)OCc1ccccc1 0.638
CCOC(=O)[C@H](CC(C)C)NC(=O)CCC1CC(OC(=O)NCCc2ccc(F)cc2)CC2(CCCC(COC(=O)NCc3cccc4ccccc34)O2)O1 (stereo partly drawn) 0.378
CCN1C(=O)[C@H]2[C@H]3[C@H](O)[C@H](O)CC(=NOCC(C)C)[C@H]3CC[C@H]2C1=O 0.358
COC(OC)[C@@H](C)[C@H](OC)[C@@H](C)[C@H](OC)c1ccccc1 0.153
COC(=O)[C@H](C)NC(=O)CCC1CC(OC(=O)NCc2ccc3c(c2)OCO3)CC2(CCCC(COC(=O)NCc3ccccc3)O2)O1 (stereo partly drawn) 1.22
CO[C@@H](C1CCCCC1)[C@@H](C)[C@H](OCc1cccc(Br)c1)[C@@H](C)CO 0.0443
CC(C)CON=C1[C@H]2CCn3c(=O)n(C)c(=O)n3[C@H]2[C@H](O)[C@@H]2O[C@H]12 0.0343
C[C@]12CCC3c4ccc(OCC5CO5)cc4CCC3C1CC[C@@H]2O (stereo partly drawn) -1.42
CO[C@@H]1C=CCC(=O)N[C@@H](C)C(=O)OC[C@@H](OC)[C@H](C)C=CCC(=O)OC[C@H]1C 0.0964
OC[C@H]1O[C@H](C#Cc2ccccc2)C=C[C@@H]1O 0.662
CC(C)[C@@H](OCc1ccccc1)[C@H](C)C=NO[C@H](C)c1cn([C@@H]2COC[C@H]2O)nn1 0.827
CN1CCc2nc(-c3ccccc3)c(-c3ccccc3)cc2C1 -0.0205
O=C1[C@H]2[C@H]3[C@H](O)[C@H](O)CC(=NOC[C@@H](O)COCc4ccco4)[C@@H]3CC[C@H]2C(=O)N1Cc1ccc2c(c1)OCO2 0.499
CCOC(=O)[C@H](CC(C)C)NC(=O)CCC1CC(OC(=O)NCc2ccc3c(c2)OCO3)CC2(CCCC(COC(=O)NCCc3ccccc3OC)O2)O1 (stereo partly drawn) 0.886
C[C@@H]1CC[C@H]2C(=O)OC(CN3C(=O)c4ccccc4C3=O)CN2[C@H]1c1ccc(Br)cc1 (stereo partly drawn) 0.182
O=C1C=C[C@@H](O)[C@@H]2[C@@H]3C(=O)N(Cc4ccc5c(c4)OCO5)C(=O)[C@@H]3CC[C@@H]12 -1.55
COC(=O)[C@H](C)NC(=O)CCC1CC(OC(=O)NCc2cccc3ccccc23)CC2(CCCC(COC(=O)NCCCN3CCCC3=O)O2)O1 (stereo partly drawn) -0.0825
CO[C@@H]1COC(=O)[C@H](COCc2ccccc2)NC(=O)CC=C[C@@H](C)[C@H](OC)COC(=O)[C@@H](C)NC(=O)CC=C[C@H]1C 0.773
CON=C(C)CCN1CCCCc2nc(C)c(C)cc21 -0.0593
C#CCCCON=C1[C@H]2CCn3c(=O)n(Cc4cc5c(cc4Cl)OCO5)c(=O)n3[C@H]2[C@H](O)[C@@H]2O[C@H]12 0.367
